# According to PubChem BioAssay (EPA / NIEHS):
# Results filed as inconclusive are left out. The source made the active and inactive calls. Rule for the calls: active = hit-call score of the fitted dose curve at least 0.9, where 1 is the maximum; inconclusive = response in the unintended direction; inactive = score below 0.9.
# Tested on: guinea pig Dopamine Transporter (DAT), gene 100714898
# Assay: NVS_TR_gDAT: NovaScreen (NVS) Transporter Assay for guinea pig Dopamine Transporter (DAT) (AID 2283369);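 note: active compounds lower bound radioligand signal relative to DMSO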
# Description: NVS_TR_gDAT is a biochemical, single-readout assay that uses extracted gene-proteins from Guinea pig striatal membranes in a tissue-based cell-free assay. Measurements were taken 2 hours after chemical dosing in a 48-well plate.NVS_TR_gDAT is one of one assay component(s) measured or calculated from the NVS_TR_gDAT assay. It is designed to make measurements of radioligand binding, a form of binding reporter, as detected with scintillation counting signals by Filter-based radiodetection technology.Data from the assay component NVS_TR_gDAT was analyzed into 1 assay endpoint. This assay endpoint, NVS_TR_gDAT, was analyzed in the positive analysis fitting direction relative to DMSO as the negative control and baseline of activity. Using a type of binding reporter, loss-of-signal activity can be used to understand changes in the binding as they relate to the gene Slc6a3. Furthermore, this assay endpoint can be referred to as a primary readout, because the performed assay has only produced 1 assay endpoint. To generalize the intended target to other relatable targets, this assay endpoint is annotated to the transporter intended target family, where the subfamily is neurotransmitter transporter.
# Binding assays used specific radioligands (tritiated, iodinated) with non-radioactive competitive displacement ligands in agonist or antagonist protocols (as indicated) and various reference compounds and inhibitors to titrate specific binding to receptors and transporters. Most enzyme assays (CYPs, kinases, phosphatases, proteases, HDACs) used recombinant protein and specific substrates (fluorescence mostly, some colorimetric and radioactive) and inhibitors, followed by a biochemical separation of substrate and product. All assays for the biochemical HTS were initially run in duplicate at a single concentration (10 uM for CYP450 assays and 25 uM for all others). Assay-chemical combinations meeting a pre-defined threshold (e.g., 30% inhibition and other criteria defined below) were then run in singleton concentration-response format with maximum concentration of 20 uM for CYPs and 50 uM for all others. Each assay was run with positive and negative controls, and concurrent controls on every plate. The follow-up (secondary) screen tested active chemical-pairs in concentration series, as well as a few additional assays not tested in the primary screen, some selected negative inactives, and several cases re-run in the concentration series for confirmatory purposes.
SMILES,AC50,outcome
CCCCCCCCCC[N+](C)(C)CCCCCCCCCC,25 µM (active),–
CCC(C)(c1ccc(O)cc1)c1ccc(O)cc1,17.3 µM (active),–
CCOC(=O)C(O)(c1ccc(Cl)cc1)c1ccc(Cl)cc1,14.3 µM (active),–
CC(C)(c1ccccc1)c1ccc(O)cc1,15.9 µM (active),–
Nc1ccc(-c2ccc(N)cc2)cc1,12.8 µM (active),–
C[C@]12CCC(=O)C=C1CC[C@@H]1[C@@H]2CC[C@]2(C)C(=O)CC[C@@H]12,–,inactive
Oc1ccc(C(c2ccc(O)cc2)(C(F)(F)F)C(F)(F)F)cc1,16 µM (active),–
COc1ccc(O)c(C(C)(C)C)c1,16.6 µM (active),–
O=NN(c1ccccc1)c1ccccc1,–,inactive
Cc1cc(O)ccc1Cl,–,inactive
